Screen size: about 190,000 compounds; about 1,300 (0.68%) were called active. This is one part of a sample in which actives are shown more often than they occur. A number with no mark means an inactive call. Rule as the data show it: active = inhibition above about 50%; inactive = the rest.
molecular target: Mannose-6-phosphate isomerase (Homo sapiens) (UniProt P34949); assay: MPI inhibition at elevated mannose 6-phosphate – biochemical, fluorescence intensity, high mannose 6-phosphate, primary screen (AID 1220); conditions: recombinant PMI enzyme, coupled fluorescence intensity; at 20 µM; stronger effect = higher value
Sequence (P34949 whole entry, looked up): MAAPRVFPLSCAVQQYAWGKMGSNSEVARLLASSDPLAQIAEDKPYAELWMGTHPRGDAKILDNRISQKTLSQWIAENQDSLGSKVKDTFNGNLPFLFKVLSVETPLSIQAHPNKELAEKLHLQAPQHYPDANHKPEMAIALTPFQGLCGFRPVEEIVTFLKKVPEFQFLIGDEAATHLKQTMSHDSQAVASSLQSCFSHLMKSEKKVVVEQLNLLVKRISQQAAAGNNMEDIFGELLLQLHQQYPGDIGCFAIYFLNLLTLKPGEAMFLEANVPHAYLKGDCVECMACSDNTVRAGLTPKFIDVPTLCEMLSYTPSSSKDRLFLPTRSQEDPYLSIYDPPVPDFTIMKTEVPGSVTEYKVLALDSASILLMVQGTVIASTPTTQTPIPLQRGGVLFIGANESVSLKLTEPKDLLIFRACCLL

SMILES | inhibition
O=C(CSc1ccccc1)N1CCC2(CC1)OCCO2 | 14.1%
COCCCn1c(N)c(C(=O)Nc2sc3c(c2C(=O)OC)CCCC3)c2nc3ccccc3nc21 | 24.1%
Cc1ccccc1NC1(C#N)CCCCC1 | -0.6%
CCCC1=C(C(=O)OCC)C2(C(=O)Nc3ccc(C)cc32)C(C#N)=C(N)O1 (configuration not stated) | 8.5%
CCOC(=O)c1c(C)n(Cc2ccccc2)c2ccc(O)cc12 | 40.8%
CN1C[C@H](CO)C=C2c3cccc4[nH]cc(c34)C[C@H]21 | 65.5% (active)
CCN(CC)S(=O)(=O)c1ccc(N=Cc2c(O)n(-c3ccccc3)c(=O)[nH]c2=O)cc1 | -8.6%
CC(C)(C)NC(=O)NC(=O)CN1CC=C(c2ccccc2)CC1 | 7.7%
CNC(=O)Oc1ccc(-c2cn3cc(C)ccc3n2)cc1 | 4.6%
O=[N+]([O-])c1ccc(N2CCCC2)c2ncccc12 | 22.1%
COc1ccc(C(C)=O)cc1CC(C(=O)c1ccc(C)cc1)N(C)C (configuration not stated) | 4.6%
CCC(=O)N1CC(=O)Nc2ccc(Br)cc2C1c1ccccc1 (configuration not stated) | 2.3%
O=C1NC(=O)N(Cc2ccccc2)C(=O)/C1=C/N1CCCc2ccccc21 | 6%
COc1ccc(OC)c(N2C(=O)NC(=O)/C(=C\c3ccc([N+](=O)[O-])s3)C2=O)c1 | -46.8%
C(#CCN1CCOCC1)COC/C=C/c1ccccc1 | -8.9%
CC(=O)c1c(O)n(C)c(=S)n(-c2ccccc2)c1=O | -1.3%
O=[N+]([O-])c1ccc(N2CCNCC2)c2ncccc12 | 29%
CC(C)OCCCNC(=O)c1c(N)n(Cc2cccs2)c2nc3ccccc3nc12 | 57.4% (active)
COc1cc(NC(=O)CN2C3CCC2CC(O)(c2cccnc2)C3)cc(OC)c1 (configuration not stated) | 5.3%
O=C1C(=O)c2ccccc2-c2ccccc21 | 1.8%
Cc1nonc1OCCNc1ccc([N+](=O)[O-])c2cccnc12 | 33.9%
CC(C)CCN1CCN(Cc2c(F)cccc2Cl)CC1CCO (configuration not stated) | -1.1%
O=[N+]([O-])[N-][n+]1cnn(Cc2ccccc2)c1 | -10.9%
CN1C[C@H](CNC(=O)OCc2ccccc2)C[C@@H]2c3cccc4c3c(cn4C)C[C@H]21 | 58.2% (active)
CCN(CC)CCN=Cc1c(O)n(CCC2=CCCCC2)c(=O)[nH]c1=O | 1.6%
CC(=O)NC1CC2CCCC(C1)N2 (configuration not stated) | -5.2%

SMILES | inhibition
Cc1sc2ncn(CC(=O)NCCCC(=O)N3CCC4(CC3)OCCO4)c(=O)c2c1C | -1.4%
CCN(CC)c1ccc([N+](=O)[O-])c2cccnc12 | 67.2% (active)
CCN(CC)C(=O)N[C@H]1C[C@@H]2c3cccc4[nH]cc(c34)C[C@H]2N(C)C1 | -0.8%
Oc1ccc(/C=N/NP(=S)(c2ccccc2)c2ccccc2)c(O)c1O | 52.2% (active)
O=C(Cn1cnc2sc3c(c2c1=O)CCCC3)NCCC(=O)N1CCC2(CC1)OCCO2 | 1.1%
CCCCn1c(O)c(C(CC)=Nc2ccc(OC)cc2OC)c(=O)[nH]c1=O | 17.6%
CN(C)c1ccc(N=Cc2c(O)n(CCC3=CCCCC3)c(=O)[nH]c2=O)cc1 | 28.9%
O=[N+]([O-])c1ccc(NCCCN2CCOCC2)c2ncccc12 | 57.5% (active)
O=C(NC1(C(F)(F)F)Oc2ccccc2O1)N1CCC2(CC1)OCCO2 | 3.8%
CC(C(=O)c1c[nH]c2ccccc12)N1CCc2ccccc2C1 (configuration not stated) | 6.1%
CN(C)[C@@H]1C(=O)C(C(N)=O)=C(O)[C@@]2(O)C(=O)C3=C(O)c4c(O)ccc(Cl)c4[C@@](C)(O)C3C[C@@H]12 (some centres not stated) | 16.4%
O=[N+]([O-])c1ccc(C2C3C(c4ccccc4)=NC4(CCCC4)N32)cc1 (configuration not stated) | 9.1%
COc1cc(/C=C2\C(=O)NC(=O)N(c3ccc(C)cc3)C2=O)cc(OC)c1O | 67.6% (active)
O=[N+]([O-])c1ccc(N2CCCC2)c(F)c1Br | 8.1%
N#Cc1cc2c(nc1SCC(=O)Nc1ccc(Cl)cc1)C1CCN2CC1 | -2.2%
CCOc1ccc(-n2c(O)c(C=Nc3ccc(N(CC)CC)cc3)c(=O)[nH]c2=O)cc1 | 18.2%
O=C1CN=C(c2ccc(F)cc2)c2oc3ccccc3c2N1 | -7.1%
CN1C(=O)C(=Cc2ccc(-c3cccc(Cl)c3)o2)C(=O)N(C)C1=O | -7.8%
CN1C(=O)C(Cc2cccc3ccccc23)C(=O)N(C)C1=O | -9.1%
COc1ccc(NC2(C#N)CCCCC2)cc1 | 52.7% (active)
CN1CCN(c2ccc(S(C)(=O)=O)cc2[N+](=O)[O-])CC1 | -13.1%
O=[N+]([O-])c1ccc(NCc2ccccc2)c2nonc12 | 43.9%
O=C(NC1(C(F)(F)F)Oc2ccc(Cl)cc2O1)N1CCC2(CC1)OCCO2 (configuration not stated) | 70.3% (active)
O=c1[nH]c(=S)n(-c2ccccc2)c(O)c1/C=N/N1CCOCC1 | 3.4%
CCC(=Nc1ccc(OC)cc1OC)c1c(O)n(C)c(=O)n(C)c1=O | 53.9% (active)
CC1CN(c2ccc([N+](=O)[O-])c3cccnc23)CC(C)N1 (configuration not stated) | 63.1% (active)

SMILES | inhibition
Oc1ccc(/C=N/NP(=S)(c2ccccc2)c2ccccc2)cc1 | 8.7%
Cc1cccc(NC(=O)N2CCCC2)c1 | -7.3%
CCOC(=O)C1=C(C)OC(N)=C(C#N)C12C(=O)Nc1ccc(C)cc12 (configuration not stated) | -2.3%
O=C1NC(=O)C2(Cc3ccccc3N3CCCC32)C(=O)N1 (configuration not stated) | -47.2%
O=C(c1ccc2c(c1)ncn2-c1ccc(F)cc1F)N1CCC2(CC1)OCCO2 | -2.9%
Nc1ccncc1Cl | -4.4%
Cc1ccnc(-n2c(-c3ccccc3)nc3ccccc3c2=O)c1 | 15.9%
Oc1ccccc1/C=N/NP(=S)(c1ccccc1)c1ccccc1 | 10.4%
CN1C(=O)N(C)C(=O)C2(Sc3ccccc3C2=O)C1=O | -1.5%
CC(=O)OC1(c2ccccc2)CCN(C)C(C)C1C (configuration not stated) | -7.2%
O=c1[nH]c(=O)n(Cc2ccc(F)cc2)c(O)c1C=NCC1CCCO1 (configuration not stated) | -20.4%
CCOC(=O)c1c(NC(=O)c2c(N)n(CCCOC)c3nc4ccccc4nc23)sc2c1CCCC2 | 24.1%
CC1CN(c2cc([N+](=O)[O-])ccc2Cl)CC(C)N1 (configuration not stated) | -1.6%
CC1CCN(S(=O)(=O)c2ccc(NN=C(C#N)C#N)cc2)CC1 | -24.1%
Cc1nc2cc(-c3ccccc3)nn2c(C)c1CCC(=O)N1CCC2(CC1)OCCO2 | 12.2%
CNC(=O)Oc1cccc(-c2cn3cc(Cl)ccc3n2)c1 | 3%
CCCC1(CCC)C(=O)NC(=Nc2ccc(C)cc2)NC1=O | 2.5%
CCN(CCNc1ccc([N+](=O)[O-])c2cccnc12)S(=O)(=O)c1ccc(Cl)cc1 | 36.7%
c1cncc(C2CCCCN2Cc2ccc3c(c2)OCO3)c1 (configuration not stated) | 4.9%
COc1cc(/C=C2/C(=O)NC(=O)N(c3ccccc3)C2=O)ccc1O | 1.2%
CCN1CCN(Cc2cc(OC)c(OC)cc2[N+](=O)[O-])CC1 | 59.2% (active)
CC(C)CNC(=O)c1c(N)n(Cc2ccco2)c2nc3ccccc3nc12 | -12.2%
CCN(CC)c1ccc(N=Cc2c(O)n(-c3ccccc3C)c(=O)[nH]c2=O)cc1 | 19.9%
Cc1ccccc1-n1c(O)c(/C=N/N2CCOCC2)c(=O)[nH]c1=S | 55.7% (active)
O=C1CCCN1c1ccc(S(=O)(=O)O)cc1 (tested in a mixture with another compound) | -11.1%

From PubChem BioAssay AID1220 (Sanford-Burnham Center for Chemical Genomics, 2008)
